This note sets out measurements from PubChem BioAssay (NCATS).

Assay [1] concerns the target Estrogen receptor (Homo sapiens) (UniProt P03372). Description: qHTS assay for small molecule antagonists of estrogen receptor alpha signaling (AID 588513; active means well fitted curve in the direction sought with a large enough effect in the signal ratio, with a control signal flat, not every such curve was filed as active; the % refers to the signal ratio; further: on the % scale 0 is the no-effect control and ±100 the full control effect). Put shortly:
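Beta-lactamase reporter, antagonist mode, HEK 293 GripTite cells; 0.5nM E2 stimulus, 18 h, 37 C; CCF4 dye 2 h RT; fluorescence. IC50 and efficacy from Hill fits, normalized to E2 and DMSO.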

For assay [2] the target is unchanged. Description: qHTS assay for small molecule agonists of estrogen receptor alpha signaling (AID 588514).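 Further: 0% = vehicle only and 100% = reference agonist; nearly all actives have a fitted effect of over 70% in size.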 A digest of the protocol: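 ER-alpha-UAS-bla GripTite HEK293 cells, 5000/well in 2% charcoal/dextran-stripped FBS medium, treated with compound titrations 18 h at 37 C. CCF4 beta-lactamase read by fluorescence after 2 h RT; normalised to 20 nM 17-beta-estradiol (100%) and DMSO (0%), Hill fit for EC50 and efficacy.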

Assay [3] has as its target Peroxisome proliferator-activated receptor gamma (Homo sapiens) (UniProt P37231). Description: qHTS assay for small molecule agonists of peroxisome proliferator-activated receptor gamma signaling (AID 588536; active means well fitted curve in the direction sought with a large enough effect in the signal ratio, with a control signal flat, not every such curve was filed as active; the % refers to the signal ratio;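 further: 0% = DMSO basal wells and 100% = rosiglitazone at 2 µM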). Put shortly: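 Test agents, titrated, stimulated HEK293 UAS-bla cells overnight (16 h, 37 C). Substrate CCF4 was then added for two hours at room temperature before fluorescence reading.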
(qHTS replaces the single test concentration by a dilution series.)

The target is the same in assay [4]. Description: qHTS assay for small molecule antagonists of peroxisome proliferator-activated receptor gamma signaling (AID 588537; active means well fitted inhibition curve with a large enough effect in the signal ratio, with a control signal flat, not every such curve was filed as active; the % refers to the signal ratio;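 further: reporter cells co-stimulated with 50 nM rosiglitazone agonist during compound treatment; % of control where 0% means no effect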). Put shortly:
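Antagonist mode, beta-lactamase reporter in HEK293; charcoal/dextran FBS 1%; 3000 cells/well, 37 C 6-6.5 h; cpd titration + rosiglitazone 50 nM final, 16 h 37 C; CCF4, 2 h RT; 460/530 nm; Hill fit → IC50, efficacy.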

The target of assay [5] is Vitamin D3 receptor (Homo sapiens) (UniProt P11473). Description: qHTS assay for small molecule antagonists of vitamin D receptor signaling (AID 588541).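 Further: receptor activated by calcitriol during compound treatment; series mostly up to about 77 µM; on the % scale 0 is the no-effect control and ±100 the full control effect.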 Put shortly: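 Antagonist-mode beta-lactamase reporter assay: HEK293T VDR-UAS-bla cells were exposed to titrated compound alongside 1-alpha,25-dihydroxyvitamin D3 at 3 nM final for 16 h. Values were normalized to the 50 nM agonist control and DMSO basal, with IC50 and efficacy from Hill equation fits.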

The target in assay [6] is Retinoic acid receptor RXR-alpha (Homo sapiens) (UniProt P19793). Description: qHTS assay for small molecule agonists of retinoid X receptor alpha signaling (AID 588544).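 On activation: 0% = DMSO basal wells and 100% = reference agonist.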
Assay [7] has as its target Thyroid hormone receptor beta (Homo sapiens) (UniProt P10828). Description: qHTS assay for small molecule agonists of thyroid hormone receptor beta signaling (AID 588545).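 Further: 0% = DMSO only and 100% = 10 nM T3.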 Put shortly: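 Beta-lactamase reporter activity under TR response element control is measured in HEK 293 cells after 18 hrs compound exposure. Signal is ratiometric CCF4 fluorescence, 460/530 nm.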
The nature of assay [8]: qHTS assay for small molecule antagonists of retinoid X receptor alpha signaling (AID 588546; active means well fitted inhibition curve with a large enough effect in the signal ratio, with a control signal flat, not every such curve was filed as active; the % refers to the signal ratio;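 further: cells stimulated with 9-cis-retinoic acid as agonist; on the % scale 0 is the no-effect control and ±100 the full control effect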). The following applies: HEK293T RXRa-UAS-bla, beta-lactamase ratio, antagonist mode; measured here: W530 green channel, cytotoxicity proxy. A digest of the protocol: (§1)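 Beta-lactamase reporter inhibition, read as CCF4 fluorescence ratio (ex 405, em 460/530 nm) after 2 h at RT. HEK293T UAS-bla cells, 2500/well, were stimulated with 9-cis-RA at 500 or 100 nM final alongside test compound for 18 h at 37 C.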

Assay [9] has as its target Retinoic acid receptor RXR-alpha (Homo sapiens) (UniProt P19793). Described as above. The note with it: HEK293T RXRa-UAS-bla, beta-lactamase ratio, antagonist mode. A digest of the protocol: as §1
Assay [10] addresses Thyroid hormone receptor beta (Homo sapiens) (UniProt P10828). Description: qHTS assay for small molecule antagonists of thyroid hormone receptor beta signaling (AID 588547; active means well fitted inhibition curve with a large enough effect in the signal ratio, with a control signal flat, not every such curve was filed as active; the % refers to the signal ratio;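 further: cells stimulated with 0.4 nM T3 agonist during compound exposure; series mostly up to about 77 µM; on the % scale 0 is the no-effect control and ±100 the full control effect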). The following applies: TR-UAS-bla HEK293, beta-lactamase ratio, antagonist mode, 18 h. A digest of the protocol:
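Inhibition of T3-driven (0.4nM final) beta-lactamase reporter activity was measured over 0.59 nM to 92 uM compound after 18 h at 37 C. The cells were GripTite HEK293 TR-UAS-bla in charcoal/dextran-stripped serum, with CCF4 ratio read-out and IC50 from Hill fits.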

Assay [11] in a line: qHTS assay for small molecule activators of the p53 signaling pathway (AID 651743; active means well fitted activation curve with a large enough effect in the signal ratio, not every such curve was filed as active; the % refers to the signal ratio; further: series mostly up to about 92 µM; % of control where 0% means no effect). The note with it: HCT-116 p53RE-bla, beta-lactamase FRET ratio, 16 h; activation: stronger effect = higher value. Put shortly: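 Read-out is fluorescence intensity from the LiveBLAzer B/G FRET substrate, added for 2 hours at room temperature after HCT-116 p53RE-bla cells had been incubated with compounds for 16 hours at 37 C.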

For assay [12], the target named is Peroxisome proliferator-activated receptor alpha (Homo sapiens) (UniProt Q07869). Description: qHTS assay for small molecule agonists of the peroxisome proliferator-activated receptor alpha (PPARalpha) signaling pathway (AID 651778; active means well fitted curve in the direction sought with a large enough effect; an effect the other way counts as inactive or inconclusive; further: % of control where 0% means no effect). The note with it: PathHunter PPARalpha complementation, chemiluminescence, 6 h; max response: stronger effect = higher value. Put shortly: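 Chemiluminescence from complemented enzyme reported PPARalpha activation in cells after 6 hr of compound treatment at 37 C. The detection reagent was incubated for 60 min at room temperature, and compounds were scored as agonists.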

The nature of assay [13]: qHTS assay for small molecule agonists of the antioxidant response element (ARE) signaling pathway measured by Nrf2-dependant transcriptional activity (AID 720636; active means well fitted curve in the direction sought with a large enough effect in the repeat runs; an effect the other way counts as inactive or inconclusive; further: % of control where 0% means no effect). A digest of the protocol:
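Nrf2-dependent transcription read as ONE-Glo luciferase signal from ARE-luc HepG2 reporter cells after 16 hr compound treatment at 37 C, 5% CO2, in assay medium with 1% dialyzed FBS.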

Assay [14] in a line: qHTS assay for small molecule agonists of the antioxidant response element (ARE) signaling pathway measured by Nrf2-dependant transcriptional activity - cell viability counter screen (AID 720653; active means well fitted curve in the direction sought with a large enough effect in the repeat runs; an effect the other way counts as inactive or inconclusive; further: on the % scale 0 is the no-effect control and ±100 the full control effect). The note with it: ARE-bla HepG2 viability, CellTiter-Glo ATP luminescence, 16 h; max response: stronger effect = lower value. Put shortly:
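Cytotoxicity counter screen: intracellular ATP quantified by CellTiter-Glo luminescence in the same ARE-bla HepG2 plates, after 16 h compound exposure and a 2 h beta-lactamase substrate step.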

Assay [15] in a line: qHTS assay for cell viability of HEK293 cells (AID 743288; active means well fitted curve in the direction sought with a large enough effect; an effect the other way counts as inactive or inconclusive; further: on the % scale 0 is the no-effect control and ±100 the full control effect; nearly all actives have a fitted effect of over 50% in size). The following applies: ATP luminescence (CellTiter-Glo), 18 h; max response: stronger effect = lower value. A digest of the protocol: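 Environmental chemicals tested in qHTS format against parental HEK293 cells; 18 h treatment, 37 C; read-out ATP luminescence (CellTiter-Glo), 30 min RT development.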
The nature of assay [16]: qHTS assay for cell viability of the p53RE-bla HCT-116 cell line (AID 743292; active means well fitted curve in the direction sought with a large enough effect; an effect the other way counts as inactive or inconclusive; further: on the % scale 0 is the no-effect control and ±100 the full control effect; nearly all actives have a fitted effect of over 55% in size). A digest of the protocol:
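ATP-based luminescent viability (CellTiter-Glo, 30 min RT) after 16 h compound treatment at 37 C of p53RE-bla HCT-116 cells, seeded at 4,000 cells/well and rested 5 h before dosing.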

Assay [17] has as its target Peroxisome proliferator-activated receptor delta (Homo sapiens) (UniProt Q03181). Description: qHTS assay for small molecule agonists of peroxisome proliferator-activated receptor delta signaling (AID 588534).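 Further: 0% = DMSO basal wells and 100% = positive control agonist at 10 µM.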 Put shortly: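 Cells carrying a PPAR-delta beta-lactamase reporter were treated with compounds for 18 h at 37 °C in agonist mode. CCF4 fluorescence was read after 2 h; EC50 and efficacy from Hill fits.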

Assay [18] in a line: qHTS assay for small molecule agonists of retinoid X receptor alpha signaling (AID 588544).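 On activation: 0% = DMSO basal wells and 100% = reference agonist.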 The following applies: HEK293T RXRa-UAS-bla, beta-lactamase reporter, 18 h; 530 nm emission.
Assay [19] in a line: qHTS assay for environmental chemicals that activate the Aryl hydrocarbon Receptor (AhR) signaling pathway (AID 651777; active means well fitted curve in the direction sought with a large enough effect; an effect the other way counts as inactive or inconclusive; further: % of control where 0% means no effect; nearly all actives have a fitted effect of over 15% in size). The note with it: 1A2-DRE human hepatoma cells, luciferase, 24 h; activation: stronger effect = higher value. A digest of the protocol:
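Luminescence (One-Glo, 30 min, room temperature) reports AhR-driven luciferase in stably transfected human hepatoma cells bearing DRE and CYP1A2 promoter. Cells (1,200/well) were treated with compound for 24 hr at 37 C in qHTS format.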

Assay [20] addresses Nuclear receptor subfamily 1 group I member 2 (Rattus norvegicus) (UniProt Q9R1A7). Description: qHTS assay for small molecule activators of the rat pregnane X receptor (rPXR) signaling pathway (AID 651751; call rule not given here; further: 0% is about no effect). The note with it: rPXR reporter cells, luciferase (One-Glo), 24 h.

Values joined by “and” are separate entries in the source; they are usually repeats but may differ in a detail not shown here. Identical values can stand only once. Inconclusive results are not listed. Active and inactive are the calls of the source. Unless noted, the call rests on the fitted dose curve.

Thyroid hormone receptor beta (Homo sapiens), sequence (P10828 whole entry, looked up): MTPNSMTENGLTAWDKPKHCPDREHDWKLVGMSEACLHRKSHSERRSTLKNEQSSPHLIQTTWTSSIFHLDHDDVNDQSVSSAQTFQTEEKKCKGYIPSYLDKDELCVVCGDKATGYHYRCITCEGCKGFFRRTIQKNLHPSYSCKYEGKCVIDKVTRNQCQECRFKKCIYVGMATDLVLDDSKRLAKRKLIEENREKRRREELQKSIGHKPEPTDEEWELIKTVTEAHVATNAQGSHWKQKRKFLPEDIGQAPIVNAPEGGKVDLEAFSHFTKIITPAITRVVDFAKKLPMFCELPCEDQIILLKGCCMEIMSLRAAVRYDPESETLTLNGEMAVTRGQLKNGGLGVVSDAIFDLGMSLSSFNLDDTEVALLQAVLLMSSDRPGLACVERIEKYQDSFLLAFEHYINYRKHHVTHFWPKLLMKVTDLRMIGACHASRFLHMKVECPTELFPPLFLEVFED
Peroxisome proliferator-activated receptor alpha (Homo sapiens), sequence (Q07869 whole entry, looked up): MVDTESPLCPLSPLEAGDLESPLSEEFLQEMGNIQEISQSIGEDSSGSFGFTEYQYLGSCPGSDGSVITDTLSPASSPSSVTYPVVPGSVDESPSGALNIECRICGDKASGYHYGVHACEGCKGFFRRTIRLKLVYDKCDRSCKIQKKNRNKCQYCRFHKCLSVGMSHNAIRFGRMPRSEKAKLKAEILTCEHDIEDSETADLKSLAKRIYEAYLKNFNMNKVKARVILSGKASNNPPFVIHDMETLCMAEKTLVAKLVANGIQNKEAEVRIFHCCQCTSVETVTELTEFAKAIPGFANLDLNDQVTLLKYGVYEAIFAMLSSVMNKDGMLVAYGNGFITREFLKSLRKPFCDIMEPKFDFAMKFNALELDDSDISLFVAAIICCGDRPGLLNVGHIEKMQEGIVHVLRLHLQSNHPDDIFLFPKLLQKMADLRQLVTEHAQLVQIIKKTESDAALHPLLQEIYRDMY
Nuclear receptor subfamily 1 group I member 2 (Rattus norvegicus), sequence (Q9R1A7 whole entry, looked up): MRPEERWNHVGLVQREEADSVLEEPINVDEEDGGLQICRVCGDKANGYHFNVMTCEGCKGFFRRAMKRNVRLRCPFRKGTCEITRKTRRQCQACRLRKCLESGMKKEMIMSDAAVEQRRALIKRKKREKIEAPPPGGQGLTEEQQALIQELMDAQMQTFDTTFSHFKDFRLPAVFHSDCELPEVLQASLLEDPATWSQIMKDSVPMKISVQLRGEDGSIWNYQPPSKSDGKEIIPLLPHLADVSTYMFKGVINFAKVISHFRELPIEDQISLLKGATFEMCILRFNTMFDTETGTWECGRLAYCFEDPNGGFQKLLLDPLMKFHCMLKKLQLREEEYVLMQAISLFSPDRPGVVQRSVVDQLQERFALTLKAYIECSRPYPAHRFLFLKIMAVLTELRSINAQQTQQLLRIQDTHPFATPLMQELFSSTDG
Vitamin D3 receptor (Homo sapiens), sequence (P11473 whole entry, looked up): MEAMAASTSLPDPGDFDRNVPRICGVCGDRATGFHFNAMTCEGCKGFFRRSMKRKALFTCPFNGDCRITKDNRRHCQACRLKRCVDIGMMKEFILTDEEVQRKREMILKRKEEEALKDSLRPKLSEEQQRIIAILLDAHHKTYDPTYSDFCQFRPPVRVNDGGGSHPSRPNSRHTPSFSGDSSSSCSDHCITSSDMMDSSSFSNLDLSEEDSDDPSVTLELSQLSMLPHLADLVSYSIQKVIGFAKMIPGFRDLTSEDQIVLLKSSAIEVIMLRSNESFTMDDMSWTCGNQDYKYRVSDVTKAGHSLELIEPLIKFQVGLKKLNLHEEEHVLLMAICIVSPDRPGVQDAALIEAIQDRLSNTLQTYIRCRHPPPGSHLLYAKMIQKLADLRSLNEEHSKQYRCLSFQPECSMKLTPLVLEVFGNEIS
Peroxisome proliferator-activated receptor delta (Homo sapiens), sequence (Q03181 whole entry, looked up): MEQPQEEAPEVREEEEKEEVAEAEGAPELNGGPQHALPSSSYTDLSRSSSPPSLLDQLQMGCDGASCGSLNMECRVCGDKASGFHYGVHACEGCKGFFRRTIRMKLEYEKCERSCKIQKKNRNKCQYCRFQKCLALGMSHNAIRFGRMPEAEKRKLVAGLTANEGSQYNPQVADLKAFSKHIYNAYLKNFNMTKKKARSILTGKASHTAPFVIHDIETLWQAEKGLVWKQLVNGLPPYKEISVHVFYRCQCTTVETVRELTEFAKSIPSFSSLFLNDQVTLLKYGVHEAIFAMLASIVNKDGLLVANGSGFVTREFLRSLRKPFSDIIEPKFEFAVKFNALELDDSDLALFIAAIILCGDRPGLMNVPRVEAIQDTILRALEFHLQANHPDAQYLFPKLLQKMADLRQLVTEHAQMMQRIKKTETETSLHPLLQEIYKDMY
Estrogen receptor (Homo sapiens), sequence (P03372 whole entry, looked up): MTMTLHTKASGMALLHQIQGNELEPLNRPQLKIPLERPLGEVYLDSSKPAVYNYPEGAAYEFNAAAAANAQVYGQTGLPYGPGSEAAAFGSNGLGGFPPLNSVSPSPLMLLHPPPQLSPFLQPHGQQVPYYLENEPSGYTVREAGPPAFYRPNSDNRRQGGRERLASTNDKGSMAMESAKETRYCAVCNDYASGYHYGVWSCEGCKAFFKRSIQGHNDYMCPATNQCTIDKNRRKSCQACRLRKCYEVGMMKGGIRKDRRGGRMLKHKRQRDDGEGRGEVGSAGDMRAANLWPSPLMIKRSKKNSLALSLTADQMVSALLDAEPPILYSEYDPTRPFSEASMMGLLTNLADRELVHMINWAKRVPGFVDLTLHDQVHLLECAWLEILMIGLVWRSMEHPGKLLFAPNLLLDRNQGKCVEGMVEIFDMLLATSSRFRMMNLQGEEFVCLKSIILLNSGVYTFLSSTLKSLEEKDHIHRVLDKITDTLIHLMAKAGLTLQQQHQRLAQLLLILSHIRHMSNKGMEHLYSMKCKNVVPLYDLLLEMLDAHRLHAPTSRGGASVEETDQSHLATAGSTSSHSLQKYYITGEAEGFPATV
Peroxisome proliferator-activated receptor gamma (Homo sapiens), sequence (P37231 whole entry, looked up): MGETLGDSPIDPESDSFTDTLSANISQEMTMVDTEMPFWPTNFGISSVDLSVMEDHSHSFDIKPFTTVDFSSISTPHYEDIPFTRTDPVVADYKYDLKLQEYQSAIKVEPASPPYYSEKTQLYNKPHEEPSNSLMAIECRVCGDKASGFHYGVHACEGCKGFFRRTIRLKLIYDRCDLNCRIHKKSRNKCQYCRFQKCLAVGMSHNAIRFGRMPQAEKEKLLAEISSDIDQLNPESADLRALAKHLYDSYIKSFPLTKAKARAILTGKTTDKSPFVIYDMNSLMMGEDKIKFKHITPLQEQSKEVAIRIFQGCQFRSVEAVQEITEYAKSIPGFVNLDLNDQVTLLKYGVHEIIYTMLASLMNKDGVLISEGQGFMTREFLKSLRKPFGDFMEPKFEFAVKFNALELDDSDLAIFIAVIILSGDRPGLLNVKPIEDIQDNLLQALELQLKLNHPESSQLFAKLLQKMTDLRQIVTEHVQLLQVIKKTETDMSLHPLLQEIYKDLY
Retinoic acid receptor RXR-alpha (Homo sapiens), sequence (P19793 whole entry, looked up): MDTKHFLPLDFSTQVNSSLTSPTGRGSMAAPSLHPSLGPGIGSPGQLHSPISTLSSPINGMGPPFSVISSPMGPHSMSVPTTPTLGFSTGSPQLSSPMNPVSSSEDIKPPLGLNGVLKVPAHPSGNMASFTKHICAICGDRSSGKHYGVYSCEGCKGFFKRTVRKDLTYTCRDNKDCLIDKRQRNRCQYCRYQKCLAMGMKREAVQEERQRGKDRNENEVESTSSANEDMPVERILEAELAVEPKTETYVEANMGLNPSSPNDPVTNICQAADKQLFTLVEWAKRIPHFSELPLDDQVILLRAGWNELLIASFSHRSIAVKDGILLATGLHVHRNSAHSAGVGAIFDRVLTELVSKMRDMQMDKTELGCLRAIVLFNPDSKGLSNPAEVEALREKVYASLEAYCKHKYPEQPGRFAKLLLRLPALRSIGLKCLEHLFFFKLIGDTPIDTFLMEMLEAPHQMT

Take `CCCC1COC(Cn2cncn2)(c2ccc(Cl)cc2Cl)O1` (centres undefined): the Potency result in [1], in assay [2], in [3], in assay [4], in assay [5] and in [6] was “inactive” in each case. Also, the Potency entry in assay [7], in assay [13] and in assay [16] was “inactive” throughout. Moreover, the max response in [8] was 5.44%; in assay [9], 2.1% (inactive); in [12], -0.724% (inactive) and -0.169% (inactive); in assay [14], -18.4% (inactive) and -18.3% (inactive); in [15] it was -21.6% (inactive) and -21.9% (inactive). Besides, the activity change % (negative = inhibition) in assay [10] is 12.9% (inactive) and 0.314% (inactive). The activation in [11] is -6.14% (inactive).
Regarding `CCNc1nc(NC(C)(C)C)nc(SC)n1`, the Potency entry in assay [1], in assay [2], in [4], in assay [5], in assay [6] and in assay [7] was “inactive” each time. Also, the Potency entry in [13] and in [16] was “inactive” in each case. Further, the outcome in assay [17] was inactive. Further, the max response is -0.223% in assay [18]; 1.46% (inactive) in assay [12]; -11.3% (inactive) in [14]; -12.7% (inactive) in [15]; 2.02% (inactive) in [20]. Also, the activity change % (negative = inhibition) in assay [10] was 6.54% (inactive). Further, the activation is 13.8% (inactive) in [11] and 0.606% (inactive) in assay [19].
On to `CCOP(=S)(OCC)Oc1ncn(-c2ccccc2)n1`, for which the Potency result in [1], in assay [2], in assay [3], in assay [5], in assay [6] and in assay [7] was “inactive” each time. The Potency result in assay [13] and in assay [16] was “inactive” in each case. In assay [17], the compound was classed as inactive. For the same compound, the max response in assay [18] was -6.39%; in assay [8], -1.85%; in [9] it was -7.83% (inactive); in assay [12], -2.29% (inactive); in assay [14], -3.44% (inactive). Also, the activity change % (negative = inhibition) in assay [10] is 4.61% (inactive).
On to `C=CC1(C)OC(=O)N(c2cc(Cl)cc(Cl)c2)C1=O` (centres undefined), for which the Potency entry in [1], in assay [2], in [3], in assay [4], in [5] and in [7] was “inactive” throughout. For the same compound, the Potency result in assay [13] and in [16] was “inactive” each time. Also, the outcome in assay [17] was inactive. The max response in assay [8] was -0.794%; in assay [9], -13.3% (inactive); in [12], -2.56% (inactive); in [14] it was -7.58% (inactive); in assay [15], -8.07% (inactive); in assay [20], -0.0091% (inactive). Further, the activation in assay [19] was -0.237% (inactive).
As for `Clc1ccc([C@]2(Cn3cncn3)C[C@@H](Br)CO2)c(Cl)c1`, the Potency result in assay [1], in [2], in assay [3], in assay [5], in assay [7] and in assay [13] was “inactive” in each case. The Potency result in [16] was “inactive”. Also, in [17], the compound was classed as inactive. Also, the max response in [8] is -15.6% and -7.06%; in assay [9] it was -12.9% (inactive) and -9.53% (inactive); in [12] it was -0.572% (inactive) and -0.644% (inactive); in assay [14], -16.1% (inactive) and 0.925% (inactive); in assay [15], -21.9% (inactive) and -13.3% (inactive). Besides, the activity change % (negative = inhibition) in assay [10] is -4.77% (inactive) and -5.66% (inactive). In addition, the activation in [11] is -0.258% (inactive) and -3.95% (inactive); in [19], 3.17% (inactive) and 2.53% (inactive).
Consider `CCOP(=O)(NC(C)C)Oc1ccc(S(C)=O)c(C)c1` (centres undefined), for which the Potency entry in assay [1], in [2], in [3], in assay [5], in assay [6] and in assay [7] was “inactive” in each case. Further, the Potency entry in [13] and in assay [16] was “inactive” each time. The result in assay [17] was inactive. Besides, the max response in [18] was 0.27%; in assay [8], -12.4%; in assay [9], 0.125% (inactive); in assay [12] it was -2.3% (inactive); in assay [14] it was 20.7% (inactive); in assay [15] it was -0.132% (inactive). Also, the max response in [20] was -1.03% (inactive). The activity change % (negative = inhibition) in assay [10] was 7.26% (inactive). Also, the activation in assay [11] is -0.147% (inactive); in assay [19], 3.87% (inactive).
